HTR5A inv ag = HTR5A inverse agonists in luminescence cell assay, primary screen, counter-screen for OPRM1-OPRD1 heterodimer inverse agonist project, full-deck HTS; 5-hydroxytryptamine receptor 5A (Homo sapiens), P47898; HTR5A cell line, inverse agonism; actives 0.083% (n = 340,000); inhibition, % at 9.3 µM; AID 504634, 2011; in the data active means inhibition mostly above about 23%, no sharp cut-off; inactive means mostly below about 18%;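 further: 0% = cells with DMSO and 100% = no-cell wells with DMSO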
OPRM1-OPRD1 ag = agonists of OPRM1-OPRD1 heterodimerization, primary screen, cell-based, luminescence; AID 504326, 2011; Mu-type opioid receptor (Homo sapiens) + Delta-type opioid receptor (Homo sapiens), …; cells; actives 0.3% (n = 340,000); activation, % at 9.3 µM; in the data active means activation above about 18%;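 further: 0% = vehicle-treated cells and 100% = reference agonist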
OPRM1-OPRD1 inv = inverse agonists of MOR-DOR heterodimerization, primary screen, cell-based, luminescence. cell-based MOR-DOR heterodimer luminescence, inverse agonism. inhibition, % at 9.3 µM. actives 0.21% (n = 340,000); in the data active means inhibition above about 22%, passing the limit was not always enough;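 further: 0% = cells with DMSO and 100% = wells without cells with DMSO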
m5-HT2A agonist = mouse Htr2a agonists via beta-arrestin recruitment, primary screen, cell-based, luminescence | 5-hydroxytryptamine receptor 2A (Mus musculus), P35363 | CHO-K1 mHTR2A beta-arrestin complementation; percent of 30 µM serotonin response | activation, % at 7.6 µM | actives 0.66% (n = 360,000) | AID 624169, 2012;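 active means activation above a run cutoff, the mean activation of all tested compounds plus 3 SD, cut at about 14% in these data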;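 further: 0% = plate median of compound wells and 100% = 30 µM serotonin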
HTR5A ag ctr = HTR5A agonists in luminescence cell assay, primary screen, counter-screen for OPRM1-OPRD1 heterodimer agonist project, full-deck HTS; activation, % at 9.3 µM; AID 504692, 2011; 5-hydroxytryptamine receptor 5A (Homo sapiens), P47898; actives 0.61% (n = 340,000); cell-based; in the data active means activation mostly above about 9.5%, no sharp cut-off; inactive means mostly below about 7.6%;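 further: 0% = cells with vehicle only and 100% = reference agonist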
HGIII-sPLA2 inh = human group III sPLA2 inhibitors, primary screen, biochemical, QFRET, BODIPY PC-A2 liposome substrate. QFRET BODIPY PC-A2 liposome hydrolysis, fluorescence. Group 3 secretory phospholipase A2 (Homo sapiens), Q9NZ20. actives 0.56% (n = 370,000). inhibition, % at 12.2 µM;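 active means inhibition above mean plus 3 SD of compounds lying within the high and low control bounds, cut at about 19% in these data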;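 further: 0% = median of test compound wells and 100% = no enzyme DMSO wells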
* = called active by the depositor; i = inactive; / = no result shown. An excerpt weighted towards active compounds, which were near 2.2% of everything screened.

SMILES	HTR5A inv ag	OPRM1-OPRD1 ag	OPRM1-OPRD1 inv	m5-HT2A agonist	HTR5A ag ctr	HGIII-sPLA2 inh
Cn1c(N)c(C(=O)COC(=O)C2(c3ccc(F)cc3)CCCC2)c(=O)n(C)c1=O	18	1	-8	-1	8.4*	-9
COc1ccccc1C(=O)N/C(=C\c1cn(C)c2ccccc12)C(=O)N1CCOCC1	16	-3	14	-1	11*	6
COc1ccc(-c2sc3ccc(N4CCOCC4)cc3c2C#CC2(O)CCCCC2)cc1	-46	4	-25	-6	13*	-23
Cc1ccc(N2C(=O)c3ccccc3C2=O)nc1	3	-3	16	5	-1	-4
O=S(=O)(c1ccc(Br)cc1Cl)N1CCN(CCO)CC1	-8	-4	18	-3	2	-4
COc1ccc(CCN2CC(C(=O)N(C)CCn3nc(C)cc3C)CCC2=O)cc1 (stereo unspecified)	-9	-2	10	-4	-1	8
COc1ccc(/C=N/NC(=S)Nc2ccccc2[N+](=O)[O-])cc1O	7	2	-13	-8	4	20*
O=[N+]([O-])c1cc2c(cc1C=Nc1ccccc1)OCO2	4	4	-26	15*	0	/
O=C(NCCc1ccccc1)C1CCCN(S(=O)(=O)c2cnc[nH]2)C1 (stereo unspecified)	-10	-1	3	-2	3	0
CCOc1ccc(NC(=O)Cn2nnc(C(=O)NCc3ccc4c(c3)OCO4)c2N)cc1	-28	9	-45	3	13*	-2
O=C(NC(=S)NCc1ccccc1)c1cccs1	17	-4	25	-8	-4	2
COC(=O)[C@@H]1Cc2c([nH]c3ccccc23)C(C)(C)N1C(=O)CCl	-147	37*	-172	-8	41*	1
Cn1c(=O)n(Cc2ccccc2)c(=O)c2c1nc1n2CCCN1Cc1ccccc1	-4	-3	12	-3	2	7
Clc1ccc(C2Nc3cccc4cccc(c34)N2)cc1	3	0	0	0	15*	-4
CC(OC(=O)CNS(=O)(=O)c1ccc(C#N)cc1)C(=O)Nc1ccc(Cl)cn1 (stereo unspecified)	2	-1	8	-1	11*	-2
CN1C(=O)Cc2cc(S(=O)(=O)N3CCN(c4ccc(Cl)cc4)CC3)ccc21	-23	3	-16	15*	0	-11
O=C(Nc1cccc2ccccc12)c1cn(-c2ccccc2)nc1-c1cccs1	-16	1	-7	17*	5	/
Cc1ccc(C(=O)CC2(O)C(=O)N(Cc3ccc4c(c3)OCO4)c3ccccc32)cc1 (stereo unspecified)	-9	2	-7	6	0	-19
COC(=O)[C@]12C[C@H](CC(=O)N3CCC(c4ccccc4)CC3)C(=O)N(Cc3ccco3)C1=C[C@H](COCc1ccccc1)O[C@@H]2C	/	/	/	/	/	2
Cc1csc(SCC(=O)N(C)c2c(N)n(Cc3ccccc3)c(=O)[nH]c2=O)n1	-32	-2	10	4	12*	3
C=C(C)Cn1c(CCNC(=O)C(C)(C)C)nc2ccccc21	-4	-1	5	1	10*	-4
O=C(Nc1ccc(N2CCOCC2)cc1)c1ccncc1	-17	-2	8	2	7	5
COc1ccc(-c2sc3ccc(N4CCOCC4)cc3c2C#CCO)cc1	6	4	-26	-3	3	-11
Cc1ccc(Cn2cc(CN3[C@H](CC(C)C)COc4cc(Br)ccc4S3(=O)=O)nn2)cc1	/	/	/	/	/	4
COC(=O)[C@]1(CNC(=O)C(C)(C)C)CC(=O)N(C)[C@@H]1c1ccccc1	/	/	/	/	/	3
